Screening results as filed in PubChem.
A selection: hits, their analogues and other compounds. The true share with any hit is near 13%.
HADH2 inhib: inhibitors of human HADH2 dehydrogenase; recombinant HADH2, NADH fluorescence, beta-hydroxybutyryl-CoA; Potency, µM (doses to about 57.1 µM), actives largely listed as inhibitors; 73,000 tested, 3.4% active; AID 886; also: nearly all actives have a fitted effect of over 60% in size
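His-tagged recombinant enzyme from E. coli, 20 nM, preincubated 15 min RT with compound; reaction started with 1 mM NAD+ and 90 uM beta-hydroxybutyryl-CoA in 100 mM Tris-HCl pH 9.0. NADH fluorescence (ex 360/em 450) read over 4 min; last-minus-first difference.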
AID923: qHTS Assay for Allosteric/Competitive Inhibitors of Caspase-1: Spectroscopic Profiling in AFC Spectral Region; AID 923, 2007; Potency, µM (series often up to 57.5 µM), actives largely listed as activators; compound fluorescence, AFC spectral region (405/520 nm); 75,000 tested, 1.1% active
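Baseline compound fluorescence (AFC region, 405 nm ex/520 nm em) taken from the intercept of kinetic reads with 50 nM caspase-1 and 5 uM Ac-WEHD-AFC; normalized to an on-plate AFC standard curve; compounds titrated up to 57 uM.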
GBA mod: human lysosomal glucosylceramidase modulation. P04062. purified enzyme, resorufin glucoside fluorescence (screen aimed at inhibitors), 20 min. Potency, µM. 48,000 tested, 1.1% active; in the data active = potency below about 15 µM; inconclusive = mostly about 16 µM to 33 µM;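 also: the screen sought inhibitors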
Target sequence (P04062 whole entry, looked up): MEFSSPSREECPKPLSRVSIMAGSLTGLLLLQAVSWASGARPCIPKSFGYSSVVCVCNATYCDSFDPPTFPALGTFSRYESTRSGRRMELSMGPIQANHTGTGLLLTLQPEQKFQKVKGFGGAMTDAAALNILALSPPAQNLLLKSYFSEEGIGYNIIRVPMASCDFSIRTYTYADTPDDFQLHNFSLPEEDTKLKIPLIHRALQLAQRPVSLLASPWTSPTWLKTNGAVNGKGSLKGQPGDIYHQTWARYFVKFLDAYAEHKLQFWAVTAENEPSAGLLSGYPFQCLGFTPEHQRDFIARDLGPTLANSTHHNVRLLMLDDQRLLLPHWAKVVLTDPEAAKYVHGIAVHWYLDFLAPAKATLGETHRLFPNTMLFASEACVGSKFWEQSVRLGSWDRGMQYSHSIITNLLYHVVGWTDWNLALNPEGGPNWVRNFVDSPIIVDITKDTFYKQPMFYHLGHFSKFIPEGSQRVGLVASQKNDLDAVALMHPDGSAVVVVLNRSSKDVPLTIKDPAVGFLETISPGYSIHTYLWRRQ
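Compounds titrated against 0.2 nM normal enzyme, 30 uM resorufin beta-D-glucopyranoside substrate, citrate/phosphate buffer with taurocholate and tween-20, pH 5.9. Reaction ran 20 min at room temperature; fluorescence (Ex 548/Em 600) gave AC50.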
A350 fluor: A350 region autofluorescence. Compound autofluorescence, 340/450 nm, Alexa 350 dye-equivalents; hits give high values. 59,000 tested, 11% active. max dye-equivalent concentration, M; in the data active = max dye-equivalent concentration above about 10 nM; inconclusive = mostly about 1.1 nM to 9.6 nM
4MU fluor: compounds fluorescent in 4-MU spectral region; compound autofluorescence, 340/450 nm, 4-MU equivalents; hits give high values; 59,000 tested, 11% active; max dye-equivalent concentration, M; AID 589; in the data active = max dye-equivalent concentration above about 10 nM; inconclusive = mostly about 1.1 nM to 9.6 nM
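Intrinsic fluorescence at 340/450 nm (ex/em) was read after 15 min at room temperature in pH 8.0, 100 mM Tris. Each compound concentration expressed as 4-MU-equivalent concentration from a six-point 4-MU standard series on each plate.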
HSD17B inh: HSD17B dehydrogenase inhibition; Potency, µM (highest dose often 57.1 µM), actives largely listed as inhibitors; Q99714; 75,000 tested, 7.6% active; recombinant HSD17B10, NADH fluorescence kinetic;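 also: the protocol describes HADH2 (HSD17B10) and not the HSD17B4 of the title; nearly all actives have a fitted effect of over 70% in size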
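Enzyme plus compound, 15 min room temperature; substrate mix added (NAD+ 1 mM, beta-hydroxybutyryl-CoA 90 uM final); plates read kinetically for NADH fluorescence. HADH2 was His-tagged, E. coli-derived, 20 nM.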
A number is an active result; . = inactive; ? = inconclusive; / = no result shown; [ ] = dose if it differs, or a comment. Unless noted, calls follow the shape of the dose curve; as a rule, active = well fitted curve in the direction sought with a large enough effect; inconclusive = small, poorly fitted or top-dose-only effect, or another doubt; inactive = no such curve, though single readings can be large; an effect the other way counts as inactive or inconclusive.

SMILES	HADH2 inhib	AID923	GBA mod	A350 fluor	4MU fluor	HSD17B inh
Cc1cc(-c2nnco2)c(C)n1-c1ccccc1	.	.	.	.	.	.
O=c1cc(Nc2ccc3c(c2)OCCO3)[nH]c(=O)n1Cc1ccc(F)cc1	.	.	/	.	.	.
CCCCCC(=O)Nc1cccc(-c2nc3ncccc3o2)c1	?	.	.	.	.	25µM
CC(C)Cc1[nH]c(=O)c(C#N)c2c1COC(C)(C)C2	/	/	/	1.2e-08M	?	/
Cc1ccc(-c2noc(CN(C(=O)CCCCCN3C(=O)c4ccccc4C3=O)C(C)C)n2)cc1	.	.	.	.	.	.
O=C(Oc1ccc(OC(=O)N2CCOCC2)cc1)c1ccccc1	.	.	8	.	.	.
CCc1ccc(OCC(=O)Nc2ccc(-c3nc4ccccc4o3)c(O)c2)cc1	?	.	/	/	/	25µM
C[C@H]1CC[C@]2(OC1)O[C@@H]1C[C@@H]3[C@@H]4CC[C@H]5C[C@@H](O)CC[C@]5(C)[C@@H]4CC(=O)[C@@]3(C)[C@H]1[C@@H]2C	.	.	/	.	.	.
COc1cccc(-c2nccc(NCc3cccnc3)n2)c1	?	.	/	?	?	20µM
Cc1ccccc1-c1ccc2ncnc(NCc3cccnc3)c2c1	?	.	/	?	?	?
COC(=O)c1ccc(COc2ccc3c(C)c(C)c(=O)oc3c2)o1	?	.	/	/	/	13µM
COCCn1c(C)cc(C(=O)CSc2nnc(C)s2)c1C	.	.	.	.	.	.
CN(Cc1ccccc1)S(=O)(=O)c1ccc2[nH]cc(C(=O)NCC3CCCO3)c(=O)c2c1 (stereo not given)	?	.	/	?	.	25µM
COc1ccccc1N1CSC2=C(C#N)C(c3ccc(SC)cc3)CC(=O)N2C1 (stereo not given)	1.3µM	.	/	/	/	20µM
O=C1CC2CS(=O)(=O)CC2N1c1ccc(Cl)cc1Cl (stereo not given)	.	.	.	.	.	.
COc1ccc(CNc2ccnc(-c3ccc4c(c3)OCO4)n2)c(OC)c1	.	.	/	1.2e-08M	1.4e-08M	.
O=S(=O)(NCc1cccnc1)c1cccs1	.	.	.	.	.	.
Cc1cccc(N2CCN(c3nc4ccc(Cl)cc4n4cnnc34)CC2)c1C	.	.	/	/	/	25µM
O=c1c2c3c(sc2n2cnnc2n1-c1ccccc1)N(Cc1ccccc1)CCC3	.	.	.	1.1e-07M	1.1e-07M	?
Cc1oc2cc(O)ccc2c(=O)c1-c1cnn(-c2ccccc2)c1	/	/	/	1.6e-07M	1.5e-07M	/
CCOC(=O)c1[nH]c2ccc(OC)cc2c1NC(=O)C(C)N1CCC2(CC1)OCCO2 (stereo not given)	?	.	.	2e-07M	1.5e-07M	25µM
CCOC(=O)CCC(=O)c1c(C)oc2ccc(OC)cc12	.	.	/	.	.	.
CC(=O)OCC(=O)c1ccc2ccn(C(C)=O)c2c1	25µM	.	.	4.4e-08M	3.5e-08M	25µM
COC(=O)CNC(=O)[C@@]1(C)C=C[C@@H](Cc2ccccc2)N1C(=O)OC	.	.	/	/	/	.
O=C(O)c1cn(-c2ccccc2)nc1-c1cccnc1	.	.	.	.	.	.
SMILES	HADH2 inhib	AID923	GBA mod	A350 fluor	4MU fluor	HSD17B inh
CCCN1CCN(CCCNC(=O)c2cc3c(=O)n(C)c4ccccc4c3n2C)CC1	.	.	/	/	/	25.1µM
CCCCC(c1nnnn1CC1CCCO1)N1CCN(c2cc(Cl)ccc2C)CC1 (stereo not given)	.	.	/	?	?	.
CCOc1ccc(NS(=O)(=O)c2ccc3[nH]cc(C(=O)NCC4CCCO4)c(=O)c3c2)cc1 (stereo not given)	.	.	.	.	.	?
Cc1ccc2sc(NC(=O)CN3C(=O)CCC3=O)nc2c1C	.	.	/	/	/	.
Cc1cc2cc(CN(CCCO)S(=O)(=O)c3cccc4nsnc34)c(=O)[nH]c2cc1C	.	.	.	.	.	.
O=C(c1cc2c(s1)CCCC2)n1cccn1	.	.	.	.	.	32µM
OC[C@H]1O[C@@H]2O[C@H]3[C@H](O)[C@@H](O)[C@@H](O[C@H]4[C@H](O)[C@@H](O)[C@@H](O[C@H]5[C@H](O)[C@@H](O)[C@@H](O[C@H]6[C@H](O)[C@@H](O)[C@@H](O[C@H]7[C@H](O)[C@@H](O)[C@@H](O[C@H]8[C@H](O)[C@@H](O)[C@@H](O[C@H]1[C@H](O)[C@H]2O)O[C@@H]8CO)O[C@@H]7CO)O[C@@H]6CO)O[C@@H]5CO)O[C@@H]4CO)O[C@@H]3CO	.	.	/	/	/	.
N#Cc1c(NC(=O)CSc2nc(N)cc(=O)[nH]2)sc2c1CCCCCC2	.	.	.	.	.	.
CC1=Nn2c(nnc2-c2cc(-c3ccccc3)n[nH]2)SC1	.	.	.	.	.	.
Cc1cc(NC(=O)c2ccco2)ncc1NC(=O)CCc1ccccc1	.	.	.	2.4e-08M	1.9e-08M	.
FC(F)(F)c1cccc(-n2cccc2/C=N/n2cnnc2)c1	/	/	/	7.3e-07M	7.1e-07M	/
Cc1nn2c(-c3ccc(Cl)cc3)nnc2s1	/	/	/	.	.	/
N#Cc1c(NC(=O)CSc2nnnn2C2CCCC2)sc2c1CCCC2	.	.	/	.	.	.
